Reference: PubChem BioAssay AID588590 (National Center for Advancing Translational Sciences (NCATS), 2011)
The whole screen tested about 390,000 compounds, of which about 4,000 (1%) were called active. Roughly 7% stayed inconclusive and do not appear here. For the sample, actives were picked, then their nearest neighbours and some compounds at random. A number with no mark means an inactive call. Calls follow the shape of the dose curve; as a rule, active = well fitted inhibition curve with a large enough effect; inconclusive = small, poorly fitted or top-dose-only effect, or another doubt; inactive = no such curve, though single readings can be large or run the other way.

These compounds were tested against DNA polymerase iota (Homo sapiens) (UniProt Q9UNA4) (assay: qHTS for Inhibitors of Polymerase Iota). Settings: Pol iota fluorescent replication assay, 10 min; series mostly up to 115 µM; activity, negative = inhibition: at the top concentration.
How it was run: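 Fluorescent replication assay read twice, at 0 min and 10 min after adding 50 nM (final) substrate. Enzyme (10 nM) and compounds were first incubated 15 min at room temperature; enzyme-free buffer wells were negative controls.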
Potency is read from the fitted curve at half-maximal effect.

Chain of DNA polymerase iota (Homo sapiens) (Q9UNA4 whole entry, looked up): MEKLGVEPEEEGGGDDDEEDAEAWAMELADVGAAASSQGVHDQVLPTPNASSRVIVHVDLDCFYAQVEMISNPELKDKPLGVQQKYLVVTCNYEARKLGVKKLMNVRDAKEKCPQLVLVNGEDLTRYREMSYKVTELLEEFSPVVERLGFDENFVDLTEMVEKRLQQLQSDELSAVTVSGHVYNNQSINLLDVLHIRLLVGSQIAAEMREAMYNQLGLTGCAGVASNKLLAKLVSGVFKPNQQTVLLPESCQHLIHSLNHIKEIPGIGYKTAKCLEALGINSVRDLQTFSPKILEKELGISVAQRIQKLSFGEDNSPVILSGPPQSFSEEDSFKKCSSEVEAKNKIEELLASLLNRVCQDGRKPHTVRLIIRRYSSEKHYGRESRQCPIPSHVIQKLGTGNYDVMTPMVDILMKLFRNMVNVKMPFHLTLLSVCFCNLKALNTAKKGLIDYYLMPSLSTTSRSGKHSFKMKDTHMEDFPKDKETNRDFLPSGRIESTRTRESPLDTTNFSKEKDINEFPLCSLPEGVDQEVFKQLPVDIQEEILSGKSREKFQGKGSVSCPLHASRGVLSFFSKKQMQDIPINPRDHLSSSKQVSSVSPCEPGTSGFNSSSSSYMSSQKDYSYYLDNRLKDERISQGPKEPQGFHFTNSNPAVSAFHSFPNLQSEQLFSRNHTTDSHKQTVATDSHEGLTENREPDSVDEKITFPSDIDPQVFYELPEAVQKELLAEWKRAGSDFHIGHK

| Structure (SMILES) | Potency | activity, negative = inhibition |
| --- | --- | --- |
| O=C(Nc1ccc(C(=O)O)cc1)/C(=C\c1ccccc1)NC(=O)c1ccc(Br)cc1 |  | 17.3% |
| CN(c1ccccc1)S(=O)(=O)c1ccc(Cl)c(C(=O)OCC(=O)N2CCOCC2)c1 | inactive |  |
| C1=C(N2CCOCC2)/C(=C/c2nc3ccccc3[nH]2)CC1 | 14.1 µM (active) |  |
| CCc1nnc(NC(=O)Cc2cccs2)s1 | 11.2 µM (active) |  |
| Cc1cccc(-c2nnc(SC(C)C(=O)Nc3ccccc3)n2C)c1 (centres undefined) |  | 3.47% |
| COc1ccc(Cn2c(O)c(/C=C3/C=CC=N3)c(=O)[nH]c2=O)cc1 |  | -9.71% |
| COc1ccc(OC)c(-n2nnc(-c3nc(-c4cc(OC)c(OC)c(OC)c4)no3)c2C)c1 |  | -9.96% |
| COc1ccc(CCNC2=C(Cl)C(=O)N(Cc3ccccc3)C2=O)cc1OC |  | -22.1% |
| COc1ccc(/C=C/C(=O)c2cc(Br)ccc(=O)c2O)cc1 | 2.51 µM (active) |  |
| CCOc1ccccc1-c1cc(C(=O)N2CCOCC2)c2ccccc2n1 |  | 17.7% |
| O=C(COc1ccccc1C(=O)Nc1ccccc1)Nc1cccc(F)c1 |  | 3.23% |
| CCOc1ccc(OCC)c(Nc2nc3ccccc3n3nnnc23)c1 |  | 31.1% |
| CNc1ccc(-c2nc(-c3ccco3)no2)cc1[N+](=O)[O-] |  | 13.5% |
| CCC(=O)Nc1ccc(C(=O)NNC(=O)c2ccc(Cl)cc2)cc1 |  | 15% |
| COc1ccc(NC(=O)COc2ccc(C(=O)OCC(=O)N(C)C3CCS(=O)(=O)C3)cc2OC)cc1 (centres undefined) |  | 55.3% |
| O=C(O)C1CCN(C(=O)OCc2ccccc2)CC1 |  | 6.85% |
| CC(C)(C)C1CCC(NC(=O)c2cnn3c2NC(=C2CC2)C=C3C(F)F)CC1 (centres undefined) |  | -18.2% |
| COc1ccc(NC(=O)C2CCN(c3ccc(Sc4ccc(C)cc4)nn3)CC2)c(OC)c1 |  | 7.33% |
| Cc1ccc(Nc2nnc(-c3ccc(C)c(S(=O)(=O)N4CCCCC4)c3)c3ccccc23)cc1 |  | 17.1% |
| CCCN1C(=O)C(NS(=O)(=O)c2ccc(N)cc2)(C(F)(F)F)C(C(=O)OC)=C1C (centres undefined) |  | 21.5% |
| Cc1cc[n+](C2CCCCC2)cc1 |  | 41.1% |
| CCOc1ccccc1NC(=O)CN1CCN(S(=O)(=O)c2ccc(Br)cc2)CC1 |  | 3.35% |
| O=C1O/C(=C\c2ccc(O)cc2)C(O)=C1c1ccc(O)cc1 |  | -25.4% |
| Cc1ccccc1OCC(=O)Nc1c(C(=O)Nc2ccccc2F)oc2ccccc12 |  | 48.3% |
| O=C(O)c1ccc(N/N=C/c2ccc3ncccc3c2)cc1 |  | -5.75% |
| CCOc1ccc(NC(=O)CCNC(=O)c2ccc(Br)cc2)cc1 |  | 16.3% |
| Cc1ccc(S(=O)(=O)N(C)C)cc1NC(=O)C1Cc2ccccc2CN1C(=O)c1ccco1 (centres undefined) | 22.4 µM (active) |  |
| COc1ccccc1OCC(=O)OCc1cc(-c2ccco2)on1 |  | -2.3% |
| CN(C(=O)COC(=O)c1cc(-c2ccco2)nc2ccccc12)C1CCS(=O)(=O)C1 (centres undefined) | 3.55 µM (active) |  |
